Akt phos inh: inhibitors of Akt phosphorylation | AID 651550 | 360,000 compounds, 0.32% hits | Neuro2A IGF-stimulated pAkt S473 HTRF, 20 min; active compounds read low | activity change, % for hits at 50 µM; in the data active means activity change below about -80%; inconclusive means mostly about -51% to -80%; further: on the % scale 0 is the no-effect control and ±100 the full control effect
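Neuro2A cells (4,500/well, DMEM with 0.5% FBS) were treated with compound at a single 50 µM final concentration, stimulated with 6 nM IGF for 20 min at 37 °C, and lysed. Phospho-Akt Ser473 was read by HTRF as 665/615 ratio ×10^4.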
aSyn yeast inh: alpha-synuclein toxicity inhibition in yeast; Yeast expressing alpha-synuclein, growth rescue, BacTiter-Glo, 24 h; Potency, µM (top dose mostly 46.1 µM), inactives show at the highest dose growth rescue (activation), usual class: activators; 370,000 compounds, 0.14% hits; further: potency means the concentration at half of the fitted maximal effect; % of control where 0% means no effect; nearly all actives have a fitted effect of over 65% in size
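Readout is rescue of growth in alpha-synuclein-expressing yeast, so inhibitors of toxicity appear as activators. Growth after 24 hr at 30 deg C in galactose medium is quantified by luminescence.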
CCT chaperon mod: changes cytosolic chaperonin activity; purified chaperonin ATPase assay, HTRF ADP detection, 30 min; 360,000 compounds, 0.3% hits; activity change, % (test concentration not listed), hits read low; in the data active means activity change below about -30%; further: on the % scale 0 is the no-effect control and ±100 the full control effect
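First, chaperonin was dispensed at 40 nM or 20 nM final depending on batch activity. Next, compounds were pinned at 76 uM and ATP added at 10 uM. After 30 min at 37 °C, ADP detection reagents ran 30 min at ambient temperature.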
Mito fusion yeast: blocks mitochondrial division or promotes mitochondrial fusion; S. cerevisiae fusion-defective mutant growth rescue, CellTiterGlo 48 h; Potency, µM (top dose mostly 46.1 µM), without a hit: at the top dose growth rescue (activation), hits mostly activators; 320,000 compounds, 0.23% hits; AID 485298; further: potency means the concentration at half of the fitted maximal effect; % of control where 0% means no effect; nearly all actives have a fitted effect of over 45% in size
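Growth-rescue viability read-out: after 48 h at the non-permissive 37C in glycerol/ethanol YPEG, yeast mitochondrial fusion mutants are measured by CellTiterGlo luminescence; compounds (23 nl pinned per well) restoring growth score as division inhibitors or fusion activators.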
Apoferritin bind: candidate novel general anesthetic via apoferritin binding; P02791; apoferritin/1-aminoanthracene competitive binding, fluorescence; Potency, µM (doses to about 77.5 µM), without a hit: top-dose activity change, negative = displacement, actives largely listed as inhibitors; 350,000 compounds, 0.074% hits; AID 485281; further: potency means the concentration at half of the fitted maximal effect; on the % scale 0 is the no-effect control and ±100 the full control effect; nearly all actives have a fitted effect of over 20% in size
Target sequence (P02791 2-175 limits assumed): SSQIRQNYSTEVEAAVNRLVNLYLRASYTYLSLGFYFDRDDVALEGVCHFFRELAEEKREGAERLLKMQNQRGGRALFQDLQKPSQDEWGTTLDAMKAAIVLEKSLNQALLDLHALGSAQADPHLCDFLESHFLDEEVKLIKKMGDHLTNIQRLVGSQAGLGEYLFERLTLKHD
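In PBS, apoferritin at 10 uM is loaded with 1-AMA from a 50% saturated solution. After 10 min of compound exposure at ambient temperature, reduced 535 nm fluorescence indicates probe displacement.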
TDP43 rescue: rescues yeast growth from TDP-43 toxicity. Potency, µM (highest dose often 46.1 µM), inactives show at the highest dose growth rescue (activation), most hits filed as activators. TDP-43 expressing yeast growth rescue, BacTiter-Glo, 24 h. 410,000 compounds, 1.8% hits; further: potency means the concentration at half of the fitted maximal effect; % of control where 0% means no effect; nearly all actives have a fitted effect of over 50% in size
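Yeast expressing TDP-43 (pregrown in raffinose, seeded at OD600=0.02 in galactose medium) exposed to compounds 24 hr at 30 deg C. Growth read by BacTiter-Glo luminescence; rescue of toxicity appears as increased signal.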
* = called active by the depositor; i = inactive; ? = inconclusive; nt = no result shown; [ ] = another dose, or the depositor's remark. Compounds with a hit are over-represented: about 2.5% of the library has one in this group of screens. Unless noted, the call rests on the fitted dose curve; in most records, active means well fitted curve in the direction sought with a large enough effect; inconclusive means small, poorly fitted or top-dose-only effect, or another doubt; inactive means no such curve, though single readings can be large; an effect the other way counts as inactive or inconclusive.

SMILES | Akt phos inh | aSyn yeast inh | CCT chaperon mod | Mito fusion yeast | Apoferritin bind | TDP43 rescue
CCC1Sc2ccc(S(=O)(=O)Nc3ccc(OC)c(OC)c3)cc2NC1=O (centres undefined) | i | -5.2% | -34.7* | 0.8% | -0.6% | -4.5%
CCOc1ccc(C(=O)OCCN(C)C)cc1 | i | -3.8% | -32.0* | 0.1% | 2.0% | -2.5%
COC(=O)c1sc(=S)n(Cc2ccccc2)c1C | i | 2.3% | 1.5 | -3.4% | -2.6% | ?
CCOC(=O)CN(C(=O)CNC(=O)c1ccco1)C(C(=O)NC1CCCCC1)c1cccs1 (centres undefined) | i | 3.6% | -2.7 | 1.4% | -15.3% | 6.0%
Cn1cc(Br)c(C(=O)N/N=C/c2cccc(OC3CSC3)c2)n1 | i | 12.6% | 0.5 | ? | 1.8% | ?
CCCCOc1ccc(CC(=O)N(C)OC)cc1 | nt | 9.0% | nt | nt | nt | nt
C=CCN(c1ccccc1)S(=O)(=O)c1cccc(C(=O)Nc2ccc(N3CCOCC3)cc2)c1 | i | 0.9% | -5.3 | 6.0% | nt | 14.1µM*
CC(C)(C)C(=O)/C=C(\N)c1ccncc1 | -101.1%* | 0.6% | 3.5 | 2.1% | -12.8% | 11.3%
Cn1ccc2c(-c3ccc4[nH]ccc4c3)cc3c(c21)C1CCC3O1 (centres undefined) | i | 14.1% | -0.9 | nt | nt | 15.8µM*
Cn1c(=O)c(=O)n(C)c2cc([N+](=O)[O-])c([N+](=O)[O-])cc21 | i | -1.2% | -32.5* | 1.3% | 6.7% | 15.6%
c1ccc(-c2csc3ncnc(N4CCOCC4)c23)cc1 | i | -0.5% | 0.1 | ? | -6.7% | -11.0%
O=C(CSc1nccn1-c1cccc(Cl)c1)Nc1cccc(C(F)(F)F)c1 | nt | nt | nt | nt | -3.7% | 20µM*
CC(OCc1ccccc1)C(NC(=O)OC(C)(C)C)C(=O)NC1COC2CC(n3ccc(=O)[nH]c3=O)OC12 (centres undefined) | nt | nt | nt | nt | 0.0% | nt
COc1cccc(C(=O)Oc2ccc3ccc(O)cc3c2)c1 | i | -1.5% | -17.9 | 3.9% | ? | 20µM*
CC(=O)c1c(C)nc2ccccc2c1N | i | -8.7% | 0.7 | 1.9% | -0.3% | -2.6%
COc1ccc(Br)c(C(=O)OCC(=O)NC(=O)NC2CCCC2)c1 | i | ? | -0.7 | nt | nt | 17.8µM*
Clc1cccc(CNc2ccn3nc(-c4ccc(OCc5ccccc5)cc4)cc3n2)c1 | i | -4.9% | -2.7 | nt | nt | -3.3%
O=C(O)CCn1c(=O)sc2ccccc21 | i | 5.6% | -1.1 | -0.1% | -11.2% | 16.8%
Cc1ccc(C(=O)NCC(=O)OCC(=O)c2ccc3ccccc3c2)cc1 | nt | 3.5% | nt | nt | nt | nt
CCc1nc(C(N)=O)c2[nH]c(=O)n(-c3ccc(OC)cc3OC)c2n1 | nt | -2.9% | -3.5 | 11.4% | 7.5% | 6.5%
O=C(CSc1ncnc2sc3c(c12)CCCCC3)NCc1ccco1 | i | 6.6% | -0.2 | 7.6% | ? | 5.1%
O=[N+]([O-])c1ccc(Nc2cccc(F)c2)nc1 | i | 1.2% | -2.6 | 2.9% | ? | 12.6µM*
CCOc1ccc(NC(=O)CC2C(=O)N(c3ccc(Cl)cc3)C(=O)N2Cc2cccs2)cc1 (centres undefined) | nt | nt | nt | nt | -9.4% | 14.4%
Cc1cc(CN(C)C(=O)c2ccc3nc(Cc4ccccc4F)oc3c2)n[nH]1 | i | 7.5% | 0.4 | -0.1% | -12.1% | 12.7%
CC(Cc1cccs1)NC(=O)Nc1ccc(Cl)cc1 (centres undefined) | i | -13.0% | -0.4 | 7.6% | -16.1% | 22.4µM*
SMILES | Akt phos inh | aSyn yeast inh | CCT chaperon mod | Mito fusion yeast | Apoferritin bind | TDP43 rescue
O=C(NCCc1ccc(Cl)cc1)c1ccc(CSCc2cccc(Cl)c2)o1 | nt | nt | nt | nt | 2.5% | 20µM*
CNc1nc(C)c([N+](=O)[O-])c(Nc2ccc(OC)cc2)n1 | i | 10.6% | -3.5 | -0.7% | 6.3% | 12.6µM*
CCC(C)n1nnc2c(=O)oc3ccccc3c21 (centres undefined) | -91.7%* | 2.3% | -0.9 | 0.7% | -9.2% | -15.1%
COc1ccc(NC(=O)c2cc3c(=O)n(C)c4ccccc4c3n2C)cc1OC | i | 1.3% | -31.6* | 1.6% | 161.1% | 7.8%
COc1ccc(CCNC(=O)c2cc3c(s2)-c2c(C)cccc2OC3)c(OC)c1 | nt | nt | nt | nt | 202.1% | 0.0%[9.22 µM]
Cc1nn(C)c2c1c(C(F)(F)F)cc(=O)n2C(C)C(=O)NCCc1ccc(Cl)cc1 (centres undefined) | nt | nt | nt | nt | -12.4% | 7.1%
Cc1cc(-c2ccccc2)n2nc(C)c(C#N)c2n1 | i | -12.3% | -1.4 | 12.9% | 32.5% | 15.8µM*
Cc1cccc(-n2ccnc2SCC(=O)Nc2ccc3c(c2)OCCO3)c1 | i | 9.3% | -1.6 | 17.0% | 4.6% | ?
COc1ccc(N2CCN(C(=O)CSc3nnc4c(C)cc5ccc(C)c(C)c5n34)CC2)cc1 | -118.9%* | -1.5% | -1.6 | 5.9% | 2.0% | 14.1µM*
COc1ccc(N2CCN(C(=O)CSc3ncnc4scc(-c5ccc(C)cc5)c34)CC2)cc1 | i | -4.8% | 0.5 | nt | nt | 11.2µM*
CSc1ncccc1C(=O)Nc1nc2ccc(Oc3ccccc3)cc2s1 | i | 10.0% | -8.1 | 12.6µM* | -15.8% | 18.2%
COc1ccc(CCCC(=O)NCc2ccccc2)cc1C | i | 9.1% | 0.6 | -1.5% | -12.1% | 17.8µM*
Cc1cnc(C(=O)OCC(=O)C23CC4CC(CC(C4)C2)C3)cn1 | i | -2.8% | -0.9 | -1.2% | ? | -1.5%
C[C@H](N)C(=O)N[C@@H](Cc1ccc(F)cc1)C(=O)N[C@@H](CCCN=C(N)N)C(=O)N[C@@H](CC1CCCCC1)C(=O)N[C@@H](CCCCN=C(N)N)C(=O)N[C@@H](Cc1ccc(O)cc1)C(N)=O | nt | nt | nt | nt | -5.4% | nt
O=S1(=O)C=C(Sc2nc3ccccc3s2)c2ccccc21 | -107.8%* | 13.0% | -0.3 | -11.0% | -17.4% | 2.24µM*
C=C(C)Cn1c(N2CCC(Cc3ccccc3)CC2)nc2c1c(=O)[nH]c(=O)n2C | i | -1.7% | -16.6 | 15.8µM* | -9.5% | 3.3%
CCCn1c(-c2ccc(F)cc2)nc2c(N3CCCN(Cc4ccccc4)CC3)nc(C)nc21 | nt | nt | nt | nt | -5.2% | nt
Cc1c(NS(C)(=O)=O)cccc1-c1nc2cccnc2s1 | i | -2.5% | -0.5 | 0.3% | -2.6% | 12.6%
CC1(C)OC(C(O)(c2cccc3c2oc2ccccc23)c2cccc3c2oc2ccccc23)C(C(O)(c2cccc3c2oc2ccccc23)c2cccc3c2oc2ccccc23)O1 (centres undefined) | nt | nt | nt | nt | 4.2%[15.3 µM] | nt
O=C(c1cccc(C(F)(F)F)c1)N1CCOc2ccccc21 | i | -0.6% | -0.2 | 32.8% | 6.8% | 14.1µM*
CN(C)c1ccc(/C=C/c2c(F)cnc3ccccc23)cc1 | nt | 1.4% | nt | nt | nt | nt

Compound activity as filed in PubChem BioAssay.
